Results taken from PubChem BioAssay (NCATS).
Results filed as inconclusive are left out. Entries that show only a call come without a potency. Activity calls are given as the source filed them. Unless noted, the call rests on the fitted dose curve; in most records, active means well fitted inhibition curve with a large enough effect; inconclusive means small, poorly fitted or top-dose-only effect; inactive means flat fitted curve, though single readings scatter.

What was measured:
[1] = S16 Schwann cell PMP22 intronic element beta-lactamase assay (AID 624044; calls by dose curve; further: nearly all actives have a fitted effect of over 15% in size)
In short: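 Rat S16 Schwann cells with beta-Lac driven by a PMP22 intronic element, compound-treated 24 h at 37 °C. LiveBLAzer FRET B/G read: 460 nm normalized to potassium clavulanate vs DMSO; 535 nm FRET as viability; concentration-effect curves classified.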

AS120 = assay: qHTS profiling for inhibitors of Plasmodium falciparum proliferation (AID 504749); further: nearly all actives have a fitted effect of over 60% in size; further: potency means the concentration at half of the fitted maximal effect; settings: P. falciparum in erythrocytes, SYBR Green DNA, 72 h; series mostly up to 12.8 µM
In short: (§1)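 P. falciparum-infected erythrocytes (0.3% parasitemia, 2.5% hematocrit final) were exposed to compounds for 72 h at 37 C in 5% CO2, then lysed with SYBR Green buffer overnight at room temperature; parasite DNA fluorescence was normalized to artemisinin and DMSO controls.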

ATS95 = assay: as above; settings: P. falciparum in erythrocytes, SYBR Green DNA, 72 h; series mostly up to 12.8 µM
In short: as §1

CP201 = assay: as above; settings: P. falciparum in erythrocytes, SYBR Green DNA, 72 h; series mostly up to 12.8 µM
In short: as §1

CP238 = assay: as above; settings: P. falciparum in erythrocytes, SYBR Green DNA, 72 h; series mostly up to 12.8 µM
In short: as §1

CP252 = assay: as above; settings: P. falciparum in erythrocytes, SYBR Green DNA, 72 h; series mostly up to 12.8 µM
In short: as §1

CP262 = assay: as above; settings: P. falciparum in erythrocytes, SYBR Green DNA, 72 h; series mostly up to 12.8 µM
In short: as §1

CP266 = assay: as above; settings: P. falciparum in erythrocytes, SYBR Green DNA, 72 h; series mostly up to 12.8 µM
In short: as §1

CP297 = assay: as above; settings: P. falciparum in erythrocytes, SYBR Green DNA, 72 h; series mostly up to 12.8 µM
In short: as §1

CP305 = assay: as above; settings: P. falciparum in erythrocytes, SYBR Green DNA, 72 h; series mostly up to 12.8 µM
In short: as §1

CP315 = assay: as above; settings: P. falciparum in erythrocytes, SYBR Green DNA, 72 h; series mostly up to 12.8 µM
In short: as §1

CP329 = assay: as above; settings: P. falciparum in erythrocytes, SYBR Green DNA, 72 h; series mostly up to 12.8 µM
In short: as §1

N140 = assay: as above; settings: P. falciparum in erythrocytes, SYBR Green DNA, 72 h; series mostly up to 12.8 µM
In short: as §1

PC15 = assay: as above; settings: P. falciparum in erythrocytes, SYBR Green DNA, 72 h; series mostly up to 12.8 µM
In short: as §1

W2 = assay: as above; settings: P. falciparum in erythrocytes, SYBR Green DNA, 72 h; series mostly up to 12.8 µM
In short: as §1

3D7 = assay: as above; settings: P. falciparum in erythrocytes, SYBR Green DNA, 72 h; series mostly up to 12.8 µM
In short: as §1

ATS189 = assay: as above; settings: P. falciparum in erythrocytes, SYBR Green DNA, 72 h; series mostly up to 12.8 µM
In short: as §1

DFO2036 = assay: as above; settings: P. falciparum in erythrocytes, SYBR Green DNA, 72 h; series mostly up to 12.8 µM
In short: as §1

SC27B = assay: as above; settings: P. falciparum in erythrocytes, SYBR Green DNA, 72 h; series mostly up to 12.8 µM
In short: as §1

CP217 = assay: as above; settings: P. falciparum in erythrocytes, SYBR Green DNA, 72 h; series mostly up to 12.8 µM
In short: as §1

Structure (SMILES)	Potency [1]	Potency (AS120)	Potency (ATS95)	Potency (CP201)	Potency (CP238)	Potency (CP252)	Potency (CP262)	Potency (CP266)	Potency (CP297)	Potency (CP305)	Potency (CP315)	Potency (CP329)	Potency (N140)	Potency (PC15)	Potency (W2)	Potency (3D7)	Potency (ATS189)	Potency (DFO2036)	Potency (SC27B)	Potency (CP217)
C=C1c2c(Cl)ccc(O)c2C(O)=C2C(=O)[C@@]3(O)C(O)=C(C(N)=O)C(=O)[C@@H](N(C)C)[C@@H]3[C@@H](O)[C@H]12	inactive	inactive	inactive	inactive	inactive	inactive	inactive	inactive	inactive	inactive	inactive	inactive	inactive	inactive	6.42 µM (active)	–	–	–	–	–
CO[C@H]1[C@H](O[C@H]2O[C@@H](C)[C@@H](O[C@@H]3C[C@](C)(O)[C@H](O)[C@H](C)O3)[C@@H](N(C)C)[C@@H]2O)[C@@H](CC=O)C[C@@H](C)[C@@H](O[C@H]2CC[C@H](N(C)C)[C@H](C)O2)/C=C\C=C/C[C@@H](C)OC(=O)C[C@H]1O	–	inactive	–	inactive	inactive	–	–	–	–	–	inactive	inactive	inactive	inactive	3.22 µM (active)	inactive	inactive	inactive	inactive	–
CO[C@H]1[C@H](O[C@H]2O[C@@H](C)[C@@H](O[C@@H]3C[C@](C)(O)[C@H](OC(=O)CC(C)C)[C@H](C)O3)[C@@H](N(C)C)[C@@H]2O)[C@@H](CC=O)C[C@@H](C)[C@@H](O)/C=C\C=C/C[C@@H](C)OC(=O)C[C@H]1OC(C)=O	inactive	–	–	–	–	–	2.28 µM (active)	–	–	–	–	–	–	–	1.61 µM (active)	inactive	–	–	inactive	–
CCCC(=O)Nc1ccc(OC[C@@H](O)CNC(C)C)c(C(C)=O)c1	inactive	–	–	–	–	–	–	–	–	–	–	–	–	–	–	–	–	–	–	–
CC(=O)OCC(=O)[C@@]12OC(C)(C)O[C@@H]1C[C@H]1[C@H]3C[C@H](F)C4=CC(=O)C=C[C@@]4(C)[C@]3(F)[C@H](O)C[C@@]12C	–	inactive	inactive	inactive	inactive	inactive	inactive	inactive	inactive	inactive	inactive	inactive	inactive	inactive	inactive	inactive	inactive	inactive	inactive	inactive
CCCCC[C@H](O)/C=C\[C@H]1[C@H](C/C=C\CCCC(=O)O)[C@@H](O)C[C@H]1O (tested in a mixture with another compound)	inactive	inactive	inactive	inactive	inactive	inactive	inactive	inactive	inactive	inactive	inactive	inactive	inactive	inactive	inactive	inactive	inactive	inactive	inactive	inactive
CS(=O)(=O)c1ccc([C@H](O)[C@H](CO)NC(=O)C(Cl)Cl)cc1	inactive	inactive	inactive	–	inactive	–	–	inactive	–	–	–	–	inactive	inactive	–	inactive	inactive	–	inactive	inactive
COc1ccc(OC)c([C@H](O)CNC(=O)CN)c1	–	inactive	inactive	inactive	inactive	inactive	inactive	inactive	inactive	inactive	inactive	inactive	inactive	inactive	inactive	inactive	inactive	inactive	inactive	inactive
